COUP-TFII inh = blocks human COUP-TFII nuclear receptor | HEK293T NGFI-A luciferase reporter, luminescence | AID 686940 | P24468 | 370,000 compounds, 0.7% hits | inhibition, % at 8.6 µM;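 active means inhibition above a per-plate cutoff, mean inhibition of test wells between control levels plus 3 SD, cut at about 38% in these data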;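 further: cells cotransfected with COUP-TFII expression vector driving the NGFI-A reporter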
NR5A2 inv ag = NR5A2 inverse agonism in reporter assay. O00482. HEK293T StAR-luciferase reporter, LRH-1 transfected, 24 h. inhibition, % at 3.6 µM. 360,000 compounds, 0.13% hits;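 active means inhibition above the mean inhibition of all tested compounds plus 3 SD, cut at about 73% in these data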
Target sequence (O00482 whole entry, looked up): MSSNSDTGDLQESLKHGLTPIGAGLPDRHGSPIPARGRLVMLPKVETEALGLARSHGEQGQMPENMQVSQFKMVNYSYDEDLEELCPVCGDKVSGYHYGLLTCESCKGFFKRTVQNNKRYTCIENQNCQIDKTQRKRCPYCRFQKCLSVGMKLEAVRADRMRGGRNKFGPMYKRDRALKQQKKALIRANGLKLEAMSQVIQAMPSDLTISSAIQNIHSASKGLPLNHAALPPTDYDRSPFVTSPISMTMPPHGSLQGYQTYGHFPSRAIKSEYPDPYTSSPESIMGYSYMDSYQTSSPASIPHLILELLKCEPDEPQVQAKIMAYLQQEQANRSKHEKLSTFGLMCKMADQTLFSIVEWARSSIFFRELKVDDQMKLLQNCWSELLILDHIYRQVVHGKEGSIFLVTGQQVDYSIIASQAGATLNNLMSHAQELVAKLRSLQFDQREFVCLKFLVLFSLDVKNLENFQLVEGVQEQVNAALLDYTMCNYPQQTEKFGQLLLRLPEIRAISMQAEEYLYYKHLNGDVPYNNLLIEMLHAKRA
SRC1 inh = human NCOA1 inhibition; Q15788; HEK293 GAL4-SRC1 luciferase reporter, luminescence; inhibition, % at 3.6 µM; 360,000 compounds, 0.12% hits; AID 588354;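 active means inhibition above the campaign mean plus 3 SD, with each screening campaign given its own cutoff, cut at about 60% in these data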
Gli-Sufu antag = antagonists of Gli-Sufu signaling; Sufu-KO-LIGHT fibroblasts, Gli luciferase reporter luminescence; AID 588413; 340,000 compounds, 0.74% hits; inhibition, % at 5 µM;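 active means inhibition above about 55%, limit read from the data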
SRC3 inh = human NCOA3 inhibition; Q9Y6Q9; HEK293 GAL4-SRC3 luciferase reporter, luminescence; inhibition, % at 3.6 µM; 360,000 compounds, 0.17% hits; AID 588352;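 active means inhibition above a per-campaign cutoff, the mean of all compounds plus 3 SD, cut at about 60% in these data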;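 further: higher means less SRC3-driven luciferase light from the GAL4 reporter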
SRC2 inh = inhibits human steroid receptor coactivator 2. Q15596. HEK293 GAL4-SRC2 luciferase reporter, luminescence. inhibition, % at 9 µM. 370,000 compounds, 0.17% hits. AID 651957;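 active means inhibition above the mean inhibition of all tested compounds plus 3 SD, set per campaign, cut at about 52% in these data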
Gli antag conf = Gli-SUFU antagonism confirmation, single concentration; shares compounds with Gli-Sufu antag; Sufu-KO-LIGHT cells, Gli luciferase reporter, luminescence; inhibition, % at 5 µM; 2,500 compounds, 40% hits; AID 602428;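 active means mean inhibition at 5 µM reaching about 45%, limit read from the data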
SufuKO cytotox = cytotoxic in Gli-SUFU antagonist counter-screen; shares compounds with Gli-Sufu antag; Sufu-KO-LIGHT cells cytotoxicity, ATP luminescence; cytotoxicity, % at 5 µM; 2,500 compounds, 32% hits;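 active means mean cytotoxicity at 5 µM above about 25%, limit read from the data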;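 further: cells exposed to compound overnight for roughly 16 to 18 hours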
Wnt3a cs = Wnt3a reporter inhibition counter-screen | Wnt-LIGHT cells, Wnt3a-driven luciferase reporter, luminescence | inhibition, % at 6.25 µM | AID 651995 | 2,500 compounds, 20% hits | shares compounds with Gli-Sufu antag;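 active means mean inhibition above about 25%, limit read from the data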
A number is an active result; – = inactive; · = not tested or not shown. Rows were chosen to be rich in hits. Some 1.2% of all compounds tested hit in one or more screens of this group.

SMILES	COUP-TFII inh	NR5A2 inv ag	SRC1 inh	Gli-Sufu antag	SRC3 inh	SRC2 inh	Gli antag conf	SufuKO cytotox	Wnt3a cs
COc1cc(NC(=O)C2CCCN(S(=O)(=O)c3ccc(Cl)s3)C2)cc(OC)c1 (stereo not drawn)	–	·	·	·	·	–	·	·	·
CCCCc1nc(N2CCN(C(=O)c3ccco3)CC2)c(C#N)c2c1CCCC2	–	–	–	66	–	–	–	–	35
CN1C(=O)[C@@]2(O[C@H]3C=CC=CN3C3=C2C(=O)CCC3)c2cc([N+](=O)[O-])ccc21	–	·	·	·	·	–	·	·	·
Cc1c(N)cc(C(=O)N2CCOCC2)cc1[N+](=O)[O-]	–	–	–	93	–	–	–	–	–
COc1ccc(/C=N/NC(=O)c2nc(-c3ccccc3)n(-c3ccccc3)n2)c(O)c1	–	–	–	63	–	–	62	34	56
Cc1ccc(S(=O)(=O)N2OC(c3ccccc3)C[C@H]2CC=C(c2ccccc2)c2ccccc2)cc1 (stereo partly drawn)	–	·	·	·	·	·	·	·	·
Oc1ccccc1CNc1cnc2ccccc2c1	–	–	–	–	–	–	·	·	·
CC(=O)/C=C1\N(C)c2ccc(C)cc2C1(C)C	–	–	–	61	–	–	61	29	30
c1ccc(CNc2ncnc3sccc23)cc1	–	–	–	–	–	–	·	·	·
O=C(O)COc1ccccc1C=NNC(=O)Cc1cc(=O)[nH][nH]1	–	·	·	·	·	–	·	·	·
Cc1cc(NC(=O)c2ccc(Cn3nc(C)c(Br)c3C)o2)no1	–	–	–	·	–	–	·	·	·
COCCn1c(C)cc(C2=NNC(=Nc3ccc(OC)cc3)SC2)c1C	·	–	–	–	–	·	·	·	·
O=C(C(=O)N1CCC(CNS(=O)(=O)c2ccc(F)c(F)c2)CC1)c1cc2ccccc2o1	–	·	·	·	·	–	·	·	·
O=C1c2ccccc2C(=O)c2c1cccc2-n1nnc2ccccc21	–	–	–	–	–	–	·	·	·
C(#Cc1ccccc1)C[N+]1(CC#Cc2ccccc2)CCCC1	–	–	–	76	–	–	75	–	–
COc1cc(C2C3=C(COC3=O)Oc3cc4c(cc32)OCO4)cc(OC)c1OC (stereo not drawn)	–	–	–	56	–	–	57	57	–
CC(=O)Nc1ccc(S(=O)(=O)NCc2ccncc2)cc1	–	–	–	56	–	–	–	–	–
CC1CCN(Cc2c(C(=O)N3CCc4ccccc4C3)nc3ccc(Cl)cn23)CC1	–	–	–	–	–	–	–	33.0	–
COc1ccc(OC)c(CN2CCCC(CO)C2)c1 (stereo not drawn)	–	–	–	59	–	–	–	–	–
CCN(CC)S(=O)(=O)c1ccc(S(=O)(=O)N2CCCC(C(=O)NC3CC3)C2)cc1 (stereo not drawn)	–	–	–	60	–	–	46	–	–
CCCCOc1ccc(N2C(N)=NC(N)=NC23CCCCC3)cc1	–	–	–	59	–	–	48	–	–
COc1ccc(-c2ccccc2C2Cc3nnccc3CN2)cc1 (stereo not drawn)	–	·	·	·	·	–	·	·	·
COc1ccc(CCNC(=O)[C@H](C)N2C(=O)N3CCc4c([nH]c5ccccc45)[C@@]3(C)C2=O)cc1OC	–	–	–	–	–	–	·	·	·
COc1ccc(NC(=O)CN(C)C(=O)c2ccccc2OCC(=O)Nc2cccc(C(F)(F)F)c2)cc1	–	–	–	–	–	–	·	·	·
OCCN1CCN(Cc2cc(Cl)c3cccnc3c2O)CC1	–	–	–	–	–	–	·	·	·
SMILES	COUP-TFII inh	NR5A2 inv ag	SRC1 inh	Gli-Sufu antag	SRC3 inh	SRC2 inh	Gli antag conf	SufuKO cytotox	Wnt3a cs
Cc1c(Cl)cccc1NC(=O)CCN1CCC(C(N)=O)CC1	–	–	–	57	–	–	–	–	–
Cc1ccccc1S(=O)(=O)N1CCCc2nc(-c3ccc(F)cc3)ccc21	–	·	·	·	·	–	·	·	·
O=C(NCC(c1ccco1)N1CCc2ccccc2C1)c1ccc(Cl)c([N+](=O)[O-])c1 (stereo not drawn)	–	–	–	–	–	–	·	·	·
C[C@@H]1ON(C)[C@H]2C[C@H]3c4[nH]c5c(-c6ccccc6F)cccc5c4CCN3C(=O)[C@@H]12	–	·	·	·	·	–	·	·	·
COc1ccc(-c2cc(NC(=O)Cc3c[nH]c4ccccc34)ccc2Nc2cccnc2)cc1F	–	·	·	·	·	–	·	·	·
COc1cccc(C(=O)C2CCCN(C(=O)c3ccc(C#CC(C)(C)O)cc3)C2)c1 (stereo not drawn)	–	–	–	59.5	–	–	–	–	–
N#CC1=C(N)N2C(=C(C#N)C1c1cccc(Br)c1)Nc1ccccc12 (stereo not drawn)	–	–	–	–	–	–	·	·	·
Cc1cc(Nc2ccc([N+](=O)[O-])cc2)c2ccccc2n1	–	–	–	56	–	–	–	–	–
CCOC(=O)C1(Cc2cccc(OC)c2)CCN(C/C=C/c2ccc(OC)cc2)CC1	–	–	–	–	–	–	–	28	–
COc1cc(C)c(CN2CCC(n3nccc3NC(=O)C3CCOC3)CC2)cc1C (stereo not drawn)	–	–	–	59	–	–	–	–	–
O=C(Nc1cccc2c1CCCC2)c1cc([N+](=O)[O-])ccc1Cl	–	–	–	–	–	58	·	·	·
COc1ccc(C(=O)CSc2nnc(-c3cccnc3)n2-c2ccc(C)cc2)cc1	–	·	·	·	·	–	·	·	·
c1ccc(-c2ccc(C3=Nn4c(nnc4-c4ccncc4)SC3)cc2)cc1	–	·	·	·	·	–	·	·	·
CCN(CC)CCNC(=O)c1ccc(NCN2C(=O)NC(c3ccccc3)(c3ccccc3)C2=O)cc1	–	·	·	·	·	–	·	·	·
CC(SCc1ccccc1)C(=O)Nc1ccc(F)cc1 (stereo not drawn)	–	–	–	–	–	–	·	·	·
c1nc(NCC2CC2)c2cc(-c3ccc4c(c3)OCO4)ccc2n1	–	·	·	·	·	·	·	·	·
Cc1cc(N2CCCCCC2)nc(-c2ccccc2O)n1	–	–	–	85	–	–	–	–	–
CCN(CC)c1ccc(CNc2nc3ccccc3n2CCN2CCCCC2)cc1	–	–	–	67	–	–	–	–	–
COC(=O)C1=C(C)N(Cc2cccc(C(F)(F)F)c2)C(=NCc2ccc(OC)cc2)NC1c1cccc(C(F)(F)F)c1 (stereo not drawn)	–	·	·	·	·	–	·	·	·
CCCCc1c(-c2ccccc2OC)ncn1Cc1ccc(C(C)(C)C)cc1	–	·	·	·	·	–	·	·	·

Screening results (PubChem BioAssay)
